Compound activity deposited in PubChem BioAssay by The Scripps Research Institute Molecular Screening Center.
SF-1 inh: inhibitors of human SF-1, primary screen, cell-based, CHO-K1, Gal4-SF-1 LBD, luciferase luminescence; Steroidogenic factor 1 (Homo sapiens), Q13285; CHO-K1 Gal4-SF-1 LBD luciferase reporter; inhibition, % at 10 µM; actives 0.55% (n = 65,000); AID 525, 2006;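 active = inhibition above the mean inhibition of all tested compounds plus 3 SD, cut at about 48% in these data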
Target sequence (Q13285 whole entry, looked up, the tested form may be a part): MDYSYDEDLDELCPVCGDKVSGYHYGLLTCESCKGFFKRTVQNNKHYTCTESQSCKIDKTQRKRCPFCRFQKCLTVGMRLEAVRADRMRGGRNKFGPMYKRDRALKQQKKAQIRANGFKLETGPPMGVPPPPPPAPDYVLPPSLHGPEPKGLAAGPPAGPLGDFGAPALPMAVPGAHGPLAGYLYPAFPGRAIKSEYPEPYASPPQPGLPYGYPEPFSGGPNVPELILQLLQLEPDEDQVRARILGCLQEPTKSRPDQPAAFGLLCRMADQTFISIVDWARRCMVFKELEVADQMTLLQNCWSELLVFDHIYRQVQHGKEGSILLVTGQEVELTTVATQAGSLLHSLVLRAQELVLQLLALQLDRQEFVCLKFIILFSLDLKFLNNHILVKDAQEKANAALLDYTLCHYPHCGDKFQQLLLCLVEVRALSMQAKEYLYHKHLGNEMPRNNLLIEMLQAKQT
Numbers stand for hits; 0 = inactive. Shown is part of a subset that was picked to be rich in hits.

SMILES	SF-1 inh
C/C(=N\O)c1ccc2c3c([nH]c2c1)CCCC3	0
COc1ccc(OC)c(NC(=O)CCN2CCCC(C)C2)c1 (configuration not stated)	0
C=CCN(C(=O)Cn1nnc2ccccc21)C(C(=O)NCCOC)c1ccc(OC)cc1OC (configuration not stated)	0
CSCc1nnc(NC(=O)c2ccc(S(=O)(=O)N(CC(C)C)CC(C)C)cc2)o1	48.1
O=C(CSc1nnc(Cc2cc(=O)[nH]c(=O)[nH]2)n1-c1ccc(F)cc1)N1CCCCC1	0
CCN(CC)C(=O)CSc1ncnc2c(-c3cccs3)nsc12	0
CN1/C(=C/C(=O)c2nc(S(C)(=O)=O)ncc2Cl)C(C)(C)c2ccccc21	60.6
CCc1c(C#N)c(N)nc(SCC(=O)OCc2ccccc2)c1C#N	0
COc1cccc(-c2c(NC(=O)c3ccco3)n(-c3ccc(C)cc3)nc(C)c2=O)c1	0
O=S(=O)(NCc1cn2ccsc2n1)c1ccc(Oc2ccccc2)cc1	52
CC(C)CCNC(=O)CN(CCN1CCOCC1)C(=O)Cn1nnc(-c2ccc(F)cc2)n1	0
CCC1CCCCN1C(=O)COc1cc(=O)n(C)c2ccccc12 (configuration not stated)	0
CCOC(=O)c1cnn2c(C)cc(-c3ccccc3)nc12	0
c1csc(CCNc2ncnc3sc4c(c23)CCC4)c1	76
O=C(Cn1nc(Cc2ccncc2)c2ccccc2c1=O)N1CCc2ccccc2C1	0
COc1cccc(-c2nnc(NC(=O)c3ccc(S(=O)(=O)N4CC(C)OC(C)C4)cc3)o2)c1 (configuration not stated)	49.3
CCOC(=O)c1c(C)[nH]c(C(=O)COC(=O)CNC(=O)C2CCCCC2)c1C	0
O=C(Nc1ccc(F)cc1F)c1noc2c1CCC2	0
C=CCOC(=O)CN1C(=O)c2ccccc2C1=O	0
CCCCOc1ncnc2c1[nH]c1ccc(F)cc12	49.9
CC(CC#CCN1CCOCC1)OCCC#N (configuration not stated)	0
Cc1[nH]c2ccc(-c3nnc(SCC(=O)NCc4ccco4)n3Cc3ccccc3)cc2c1C	0
C=CCSc1nncn1/N=C/c1ccc(OC)cc1	0
CCS(=O)(=O)N1CCCC(C(=O)NC2CCC(C)CC2)C1 (configuration not stated)	0
Cc1nc(CNS(=O)(=O)c2ccc3ccccc3c2)cs1	0
SMILES	SF-1 inh
Cn1c(NC(=O)c2ccccc2F)cc(=O)n(C)c1=O	0
COC(=O)c1cc(OC)c(OC)cc1NC(=O)CSc1nnnn1Cc1ccccc1	0
COc1ccc(CNC(=O)c2cccc(N3CCCC3=O)c2)cc1	0
Cc1ccc(C)c(N2CCN(C(=O)CCCn3c(=S)[nH]c4cc5c(cc4c3=O)OCO5)CC2)c1	0
CC(=O)Oc1c(S(=O)(=O)c2ccc(C)cc2)c(C)nn1-c1ccccc1	0
CC(C)Oc1ccc(NC(=O)Oc2ccccc2)cc1	0
COC(=O)C1CCN(C(=O)NC(C)(C)C)CC1	0
O=C(Cn1ncn2c(cc3ccccc32)c1=O)NCc1ccco1	0
CC(C)c1nnc(NC(=O)c2cnccn2)s1	0
CN=Cc1cc(-c2ccccc2)sc1O	0
Cc1nn(-c2ccccc2)c(C)c1C(=O)OCC(=O)c1c(N)n(CC(C)C)c(=O)n(C)c1=O	55.1
CC(C)NCC(O)Cn1c2c(c3ccccc31)CCc1c-2cnn1-c1ccccc1 (configuration not stated)	52.5
CCOC(=O)C1=Nc2ccccc2C1=[N+]=[N-]	83.6
c1ccc(-c2cccc(-c3ccccn3)n2)nc1	87
COc1ccc2nc(NC(=O)CN(c3ccc(C)cc3)S(=O)(=O)c3c(C)nn(C)c3C)sc2c1	0
Cc1cc(=O)oc2cc(OCC(=O)OCc3nnc(-c4ccccc4)o3)ccc12	0
Cc1ccc2c(c1)[nH]c1c(N3CCN(Cc4ccccc4)CC3)ncnc12	49.5
O=C(CCCc1cccs1)Nc1nc2c(s1)CCCC2	0
O=C(CCNS(=O)(=O)c1cccc2nonc12)NC1CCCc2ccccc21 (configuration not stated)	0
CC1CN(c2nc(-c3ccccc3)nc3ccccc23)CC(C)O1 (configuration not stated)	0
CCCCS(=O)(=O)NC1=NCN(CCOC(=O)c2ccccc2)CN1	0
CN(C)CCN1C(=O)C(=O)/C(=C(/O)c2ccccc2)C1c1ccccc1F (configuration not stated)	0
Cn1c(=O)c2nc(-c3ccc(Cl)cc3Cl)oc2c2ccccc21	0
C/C(Cl)=C\Cn1c(NCCc2ccccc2)nc2c1c(=O)n(C)c(=O)n2C	61.7
Cc1nc2c(cc(Oc3ccc(S(=O)(=O)N4CCOCC4)cn3)c3ccsc32)s1	0
SMILES	SF-1 inh
CCOC(=O)/C=C1\CC(=O)Nc2nonc2N1	0
Cc1ccc(N2C(N)=NC(N)=NC23CCCC3)c(C)c1	0
O=C(c1ccccc1)c1c[nH]c2cc3c(cc2c1=O)OCCO3	0
Cc1nn(-c2nc3ccccc3s2)c(N)c1Sc1ccc(F)cc1	0
COc1cccc(N2CCN(c3ncnc4c3[nH]c3ccccc34)CC2C)c1 (configuration not stated)	85
CCN1C(=O)c2cccc3c(S(=O)(=O)NC(Cc4c[nH]c5ccccc45)C(=O)O)ccc1c23 (configuration not stated)	0
CN(C)c1oc(-c2ccc(OCc3ccccc3)cc2)nc1C#N	0
CCC(=O)c1ccccc1OCCSc1nc(C)cc(=O)[nH]1	0
COC(=O)c1cc(OC)c(OCc2cc(C(=O)OC)oc2C)c(OC)c1	0
Cc1nnc(Sc2nc(Sc3nnc(C)s3)nc(N3CCN(C)CC3)n2)s1	96
O=C(CSc1nnc(Cc2ccccc2)o1)N1CCOCC1	0
CC1CCCCN1C(=O)C1CC(c2ccc(F)cc2)=NO1 (configuration not stated)	0
COc1ccc(OC)c(NC(=O)CSc2nnc(CNc3ccc(F)cc3)o2)c1	0
COCCn1c(SCC(=O)c2ccccc2)nc2c(c1=O)SC(C)C2 (configuration not stated)	0
COC(=O)c1ccc(NC(=O)c2ccc3c(c2)OCO3)cc1	0
Cc1occc1-c1nnc(SCC(=O)NCc2ccco2)n1CC(C)C	0
O=c1c2ccccc2nc2c3ccccc3c(N3CCOCC3)nn12	0
Cc1nnc(NC(=O)c2ccc(S(=O)(=O)N(C)Cc3ccccc3)cc2)o1	0
O=C(NC1CC1)C1CC(=O)N(C2CCCCC2)C1 (configuration not stated)	0
CCOc1ccc2[nH]c(S(=O)(=O)CC)nc2c1Cl	0
COc1ccc(CNC(=O)C2CC(=O)N(c3ccc(OCC(=O)N4C(C)CCCC4C)cc3)C2)cc1 (configuration not stated)	0
O=C(O)c1oc2ccccc2c1CN1CCN(c2ccccc2)CC1	0
Cc1cccc(Cn2c(N3CCCCC3C)nc3c2c(=O)[nH]c(=O)n3C)c1 (configuration not stated)	0
O=C(NCC(=O)N(Cc1cccs1)C(C(=O)NC1CCCC1)c1ccco1)c1cccs1 (configuration not stated)	0
CCOC(=O)N1CCC(NC(=O)c2ccc(OC)c(CN3CC(=O)N4CCCC4C3=O)c2)CC1 (configuration not stated)	0
SMILES	SF-1 inh
Cc1noc(C)c1COC(=O)c1cc2c3ccccc3n(C)c2s1	0
O=C(NCc1ccccn1)c1ccc2ccccc2n1	0
CCc1ccccc1NC(=O)CSc1nnc([C@@H]2CCCN2C(=O)OC(C)(C)C)o1	0
OCC1(C2=NOC(O)(C(F)(F)F)C2)CCCCC1 (configuration not stated)	0
Cc1ccc(C(C)C)c(OCCNc2nc3c(c(=O)n(C)c(=O)n3C)n2C)c1	48.9
Cc1csc2nc(CNS(=O)(=O)c3ccc(-c4ccccc4)cc3)cn12	0
Cc1ccc2oc(=O)c3cnn(CC(=O)NCCCOC(C)C)c3c2c1	0
